The assay concerns PDPK1.
On to `CCn1c(-c2ccccn2)nc2cnccc21` [SB-736398], for which the Kd is > 10 µM.
`CCCc1ccc(S(=O)(=O)NC2CCN(c3ccnc(Nc4ccc(F)cc4)n3)C2)cc1` (stereo not drawn) [GSK1379715]: the equilibrium dissociation constant (Kd) is > 10 µM.
For the molecule `Fc1cc(Cl)ccc1Nc1ccnc2cc(-c3ccc(CN4CCCCC4)o3)ccc12` [GW560116], the dissociation constant (Kd) was > 10 µM.

For the origin of these results see PMC5540273 (PLoS ONE, 2017).
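Also: kd values determined as follow-up on hits from a single-replicate KINOMEscan panel screen.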
